# According to PubChem BioAssay (Tox21):
# “And” between values parts separate entries of the source, which are not always exact repeats. Identical values can stand only once. Inconclusive results are not listed. Where a call stands in place of a potency, no number is given. Some structures have more than one record in an assay (separate samples or runs), and their calls can disagree. The source made the active and inactive calls. Unless noted, calls come from the whole dose curve; as a rule, active = well fitted curve in the direction sought with a large enough effect in the repeat runs; inconclusive = weak or mixed curves; inactive = no such curve, though single readings can be large; an effect the other way counts as inactive or inconclusive.
# What was measured:
# [1] = target: Luciferin 4-monooxygenase (Photinus pyralis) (UniProt P08659); test: qHTS assay to identify small molecule inhibitors of firefly luciferase (AID 1224835); note: nearly all actives have a fitted effect of over 25% in size; note: potency is the fitted concentration of half-maximal effect; details: purified P. pyralis luciferase, luminescence inhibition; series mostly up to 115 µM
# Method in brief: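 Quantitative HTS format; KM concentrations of both substrates. Purified P. pyralis FLuc activity quantified from luminescence images.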
# [2] = qHTS assay to identify small molecule agonists of the constitutive androstane receptor (CAR) signaling pathway - cell viability counter screen (AID 1224836); details: HepG2-CYP2B6-hCAR viability, CellTiter-Fluor, 23 h, PK11195 added to every well; series mostly up to 92.4 µM; note: nearly all actives have a fitted effect of over 45% in size; note: potency is the fitted concentration of half-maximal effect
# Method in brief: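 HepG2 cells stably carrying hCAR and a CYP2B6-2.2kb reporter; 15-concentration compounds plus PK11195 (final 0.75 uM), 23 hr at 37 C/5% CO2. Viability read by CellTiter-Fluor fluorescence.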
# [3] = qHTS assay to identify small molecule antagonists of the constitutive androstane receptor (CAR) signaling pathway - cell viability counter screen (AID 1224837); details: HepG2-CYP2B6-hCAR viability, CellTiter-Fluor, 23 h, co-treated with 50 nM CITCO; series mostly up to 92.4 µM; note: nearly all actives have a fitted effect of over 45% in size; note: potency is the fitted concentration of half-maximal effect
# Method in brief: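 HepG2-CYP2B6-hCAR cells, 2500/well, 4 hr pre-incubation; compound titration, 15 conc.; CITCO 50 nM final; 23 hr, 37 C/5% CO2; CellTiter-Fluor, fluorescence intensity.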
# [4] = target: Nuclear receptor subfamily 1 group I member 3 (Homo sapiens) (UniProt Q14994); test: qHTS assay to identify small molecule antagonists of the constitutive androstane receptor (CAR) signaling pathway (AID 1224838); details: HepG2-CYP2B6-hCAR luciferase, CITCO-stimulated, 24 h; series mostly up to 92.4 µM;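 note: HepG2 cells stably expressing hCAR with CYP2B6 luciferase reporter stimulated by CITCO; nearly all actives have a fitted effect of over 40% in size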; note: potency is the fitted concentration of half-maximal effect
# Method in brief: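 HepG2-CYP2B6-hCAR cells; 4 h pre-incubation; cpd (15 conc) + CITCO 50 nM final; 24 h, 37 C/5% CO2; ONE-Glo, luminescence.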
# [5] = target: Nuclear receptor subfamily 1 group I member 3 (Homo sapiens) (UniProt Q14994); test: qHTS assay to identify small molecule agonists of the constitutive androstane receptor (CAR) signaling pathway (AID 1224839); details: HepG2 hCAR CYP2B6-luciferase, agonist mode, 24 h; series mostly up to 92.4 µM;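 note: HepG2 cells stably carrying human CAR and a CYP2B6 luciferase reporter; nearly all actives have a fitted effect of over 15% in size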
# Method in brief: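 HepG2 cells stably co-transfected with hCAR and a CYP2B6-2.2kb luciferase reporter; compounds at 15 concentrations with 0.75 uM PK11195 present. After 24 hr at 37 C, luciferase read by ONE-Glo luminescence.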
# [6] = qHTS assay to identify small molecule agonists of the hypoxia (HIF-1) signaling pathway - cell viability counter screen (AID 1224844; calls by dose curve; note: nearly all actives have a fitted effect of over 50% in size; note: potency is the fitted concentration of half-maximal effect); details: HRE-bla ME-180 viability, CellTiter-Glo luminescence, 17 h; series mostly up to 76.8 µM
# Method in brief: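 ME-180 HRE-bla cells, 2,000/well, 0.5% dialyzed FBS; 5 hr settle, 17 hr compound at 37C/5% CO2; CCF4-AM reporter read first, then CellTiter-Glo luminescence after 30 min RT.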
# [7] = qHTS assay to identify small molecule antagonists of the estrogen related receptor signaling pathway with the pleiotropic PPARgamma coactivator (PGC) from Tox21 10K library - cell viability counter screen (AID 1224840; active = well fitted cell-killing curve with a large enough effect in the repeat runs, not every such curve was filed as active; note: nearly all actives have a fitted effect of over 40% in size; note: potency is the fitted concentration of half-maximal effect); details: PGC/ERR reporter cells viability, CellTiter-Fluor, 17.5 h; series mostly up to 92.4 µM
# Method in brief: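 PGC/ERR cells, 2,000/well; 6 h pre-incubation 37 C/5% CO2; cpd in DMSO via pin tool; 17.5 h 37 C; CellTiter-Fluor, 30 min; fluorescence.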
# [8] = target: Thyrotropin receptor (Homo sapiens) (UniProt P16473); test: qHTS assay to identify small molecule agonists of the thyroid stimulating hormone receptor (TSHR) signaling pathway (AID 1224843; calls by dose curve; note: nearly all actives have a fitted effect of over 45% in size; note: potency is the fitted concentration of half-maximal effect); details: TSHR-HEK293 cells, cAMP HTRF, agonist mode, 30 min; series mostly up to 92.4 µM
# Method in brief: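 TSHR-expressing HEK293 cells (800 per well) were exposed to compounds for 30 min at room temperature. cAMP was then detected by HTRF competition with cAMP-d2 and anti-cAMP cryptate, read after 1 h at room temperature. Fifteen concentrations, triplicate.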
# [9] = qHTS assay to identify small molecule antagonists of the estrogen related receptor signaling pathway with the pleiotropic PPARgamma coactivator (PGC) from Tox21 10K library (AID 1224841; call rule not given here; note: actives are mostly falling curves and most rising ones were filed inactive; nearly all actives have a fitted effect of over 50% in size; note: potency is the fitted concentration of half-maximal effect); details: PGC/ERR reporter cell line, ONE-Glo luciferase, 18 h; series mostly up to 92.4 µM
# Method in brief: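 PGC/ERR cell line, 2,000 cells/well; 6 h pre-incubation 37 C/5% CO2; compounds (DMSO) pinned in; 18 h, 37 C; One-Glo, 30 min RT; luminescence.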
# [10] = qHTS assay to identify small molecule agonists of the estrogen related receptor signaling pathway with the pleiotropic PPARgamma coactivator (PGC) from Tox21 10K library (AID 1224842); details: PGC/ERR reporter cell line, luciferase ONE-Glo, 18 h; series mostly up to 92.4 µM; note: nearly all actives have a fitted effect of over 15% in size
# Method in brief: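 PGC/ERR reporter cells (NTP line) were seeded 2,000 per well, rested 6 h at 37 C/5% CO2, then pin-dosed with compounds in DMSO for 18 h at 37 C; luciferase read by One-Glo luminescence after 30 min at room temperature.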
# Chain of Luciferin 4-monooxygenase (Photinus pyralis) (P08659 whole entry, looked up): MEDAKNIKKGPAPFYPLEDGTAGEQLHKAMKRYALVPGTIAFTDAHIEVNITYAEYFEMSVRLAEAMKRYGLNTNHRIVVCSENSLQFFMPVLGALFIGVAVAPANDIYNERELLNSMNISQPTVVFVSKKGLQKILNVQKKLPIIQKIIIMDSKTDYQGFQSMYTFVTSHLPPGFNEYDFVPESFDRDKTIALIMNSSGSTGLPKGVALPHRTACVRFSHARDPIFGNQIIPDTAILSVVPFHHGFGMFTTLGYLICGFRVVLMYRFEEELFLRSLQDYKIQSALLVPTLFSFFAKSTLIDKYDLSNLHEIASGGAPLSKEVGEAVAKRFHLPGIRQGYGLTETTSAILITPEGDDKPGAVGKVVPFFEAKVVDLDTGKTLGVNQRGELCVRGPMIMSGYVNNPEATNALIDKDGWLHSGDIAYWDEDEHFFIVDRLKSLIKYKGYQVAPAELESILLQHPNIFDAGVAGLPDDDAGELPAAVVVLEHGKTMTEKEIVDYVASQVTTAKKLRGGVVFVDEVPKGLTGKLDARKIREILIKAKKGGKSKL
# Chain of Thyrotropin receptor (Homo sapiens) (P16473 whole entry, looked up): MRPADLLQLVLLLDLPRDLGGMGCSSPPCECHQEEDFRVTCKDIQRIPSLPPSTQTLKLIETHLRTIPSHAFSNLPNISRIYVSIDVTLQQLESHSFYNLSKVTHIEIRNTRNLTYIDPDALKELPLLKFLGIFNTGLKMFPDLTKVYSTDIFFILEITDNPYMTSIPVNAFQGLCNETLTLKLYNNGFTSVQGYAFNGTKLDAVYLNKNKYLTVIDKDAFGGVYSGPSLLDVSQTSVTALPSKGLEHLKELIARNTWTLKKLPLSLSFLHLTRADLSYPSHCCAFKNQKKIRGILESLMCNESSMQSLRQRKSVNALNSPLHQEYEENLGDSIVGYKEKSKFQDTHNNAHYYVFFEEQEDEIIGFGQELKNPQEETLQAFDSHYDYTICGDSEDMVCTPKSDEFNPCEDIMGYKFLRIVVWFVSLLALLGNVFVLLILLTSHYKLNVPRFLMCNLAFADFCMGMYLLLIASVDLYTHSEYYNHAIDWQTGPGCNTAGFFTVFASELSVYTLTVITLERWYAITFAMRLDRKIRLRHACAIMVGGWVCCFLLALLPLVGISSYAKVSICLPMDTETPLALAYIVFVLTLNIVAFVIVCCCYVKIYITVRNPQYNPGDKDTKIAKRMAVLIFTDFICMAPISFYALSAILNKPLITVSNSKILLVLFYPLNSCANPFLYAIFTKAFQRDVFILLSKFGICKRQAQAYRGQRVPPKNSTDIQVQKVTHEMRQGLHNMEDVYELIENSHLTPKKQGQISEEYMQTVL
# Chain of Nuclear receptor subfamily 1 group I member 3 (Homo sapiens) (Q14994 whole entry, looked up): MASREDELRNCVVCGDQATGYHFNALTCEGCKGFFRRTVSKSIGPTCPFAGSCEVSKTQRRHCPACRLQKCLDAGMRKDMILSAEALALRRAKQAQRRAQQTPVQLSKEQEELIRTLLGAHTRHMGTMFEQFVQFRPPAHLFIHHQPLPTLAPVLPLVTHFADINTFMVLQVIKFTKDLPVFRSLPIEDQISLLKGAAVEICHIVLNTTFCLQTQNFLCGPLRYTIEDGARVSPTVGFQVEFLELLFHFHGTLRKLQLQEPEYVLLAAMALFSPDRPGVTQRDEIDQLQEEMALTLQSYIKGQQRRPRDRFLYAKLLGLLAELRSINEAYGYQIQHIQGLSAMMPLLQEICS
smiles,measurement,setting,value
N=C1N=C(N)c2ccccc21,Potency,[1],inactive
same,Potency,[2],48.6 µM (active)
same,Potency,[3],54.5 µM (active)
same,Potency,[4],17.2 µM (active)
same,Potency,[5],inactive
same,Potency,[6],21.9 µM (active)
O=Cc1cc(O)ccc1Br,Potency,[1],57.2 µM (active)
same,Potency,[2],inactive
same,Potency,[3],inactive
same,Potency,[7],inactive
CCCCCCCCn1sc(Cl)c(Cl)c1=O,Potency,[1],3.56 µM (active)
same,Potency,[2],30.6 µM (active)
same,Potency,[3],30.6 µM (active)
same,Potency,[4],27.3 µM (active)
same,Potency,[5],inactive
same,Potency,[8],inactive
same,Potency,[6],6.16 µM (active)
O=C(OCC(COC(=O)c1ccccc1)(COC(=O)c1ccccc1)COC(=O)c1ccccc1)c1ccccc1,Potency,[1],inactive
same,Potency,[2],inactive
same,Potency,[3],inactive
same,Potency,[7],inactive
same,Potency,[9],inactive
same,Potency,[10],inactive
same,Potency,[8],inactive
same,Potency,[6],inactive
COc1c(C)c2c(c(O)c1C/C=C(\C)CCC(=O)O)C(=O)OC2,Potency,[1],inactive
same,Potency,[2],inactive
same,Potency,[3],inactive
same,Potency,[7],inactive
same,Potency,[9],2.66 µM (active)
same,Potency,[10],inactive
same,Potency,[6],0.151 µM (active)
CCN(C(=O)c1cc(C)cc(OC[C@H](C)Nc2ccncc2)c1)C(C)C,Potency,[1],inactive
same,Potency,[2],inactive
same,Potency,[3],inactive
same,Potency,[4],inactive
same,Potency,[8],inactive
same,Potency,[6],inactive
CCCCCCCC/C=C\CCCCCCCCOCCO,Potency,[1],inactive
same,Potency,[2],25.1 µM (active)
same,Potency,[3],31.6 µM (active)
same,Potency,[5],inactive
same,Potency,[7],63.1 µM (active)
same,Potency,[6],28.4 µM (active)
C=C(C)C(=O)OCC[N+](C)(C)C,Potency,[1],inactive
same,Potency,[2],inactive
same,Potency,[3],inactive
same,Potency,[4],inactive
same,Potency,[7],inactive
same,Potency,[8],inactive
same,Potency,[6],inactive
Cc1cccc(S(=O)(=O)O)c1C,Potency,[1],inactive
same,Potency,[2],inactive
same,Potency,[3],inactive
same,Potency,[4],inactive
same,Potency,[8],inactive
same,Potency,[6],inactive
CCCCN(CCCC)c1ccc(C(=O)c2ccccc2C(=O)O)c(O)c1,Potency,[1],inactive
same,Potency,[2],inactive
same,Potency,[3],inactive
same,Potency,[7],inactive
same,Potency,[9],inactive
same,Potency,[10],inactive
same,Potency,[8],inactive
NNc1nc(-c2ccc(N)cc2)cs1,Potency,[1],35.6 µM (active)
same,Potency,[2],inactive
same,Potency,[3],inactive
same,Potency,[4],inactive
same,Potency,[7],61.1 µM (active)
same,Potency,[9],61.1 µM (active)
same,Potency,[10],inactive
same,Potency,[6],inactive
Cc1cc(N)c(S(=O)(=O)O)cc1Cl,Potency,[1],inactive
same,Potency,[2],inactive
same,Potency,[3],inactive
same,Potency,[7],inactive
same,Potency,[9],inactive
same,Potency,[10],inactive
same,Potency,[8],inactive
same,Potency,[6],inactive
Cc1ccc2oc(CN(Cc3ccccc3)C(=O)Nc3c(F)cc(F)cc3F)c(-c3ccc(Cl)cc3)c2c1,Potency,[1],inactive
same,Potency,[2],inactive
same,Potency,[3],inactive
same,Potency,[7],inactive
same,Potency,[10],inactive
same,Potency,[8],inactive
same,Potency,[6],inactive
CCOC(=O)/C=C(C)/C=C/C=C(C)/C=C/c1c(C)cc(OC)c(C)c1C,Potency,[1],inactive
same,Potency,[2],inactive
same,Potency,[3],inactive
same,Potency,[4],inactive
same,Potency,[5],inactive
same,Potency,[8],inactive
same,Potency,[6],inactive
COC(=O)C1=C(C)NC(C)=C(C(=O)OCC(C)C)C1c1ccccc1[N+](=O)[O-] (centres undefined),Potency,[1],inactive
same,Potency,[2],inactive
same,Potency,[3],inactive
same,Potency,[4],inactive
same,Potency,[7],27.3 µM (active) and inactive
same,Potency,[9],13.7 µM (active) and 21.1 µM (active)
same,Potency,[10],inactive
same,Potency,[8],inactive
same,Potency,[6],49 µM (active)
CCCCCCCC(=O)[O-].CCCCCCCC(=O)[O-].[Zn+2],Potency,[1],34.7 µM (active)
same,Potency,[2],inactive
same,Potency,[3],inactive
same,Potency,[4],inactive
same,Potency,[5],inactive
same,Potency,[6],inactive
OCCCCCCCCCCCCBr,Potency,[1],inactive
same,Potency,[2],inactive
same,Potency,[3],inactive
same,Potency,[4],inactive
same,Potency,[8],inactive
same,Potency,[6],44.3 µM (active)
O=CC=C(c1ccccc1)c1ccccc1,Potency,[1],inactive
same,Potency,[2],inactive
same,Potency,[3],inactive
same,Potency,[4],inactive
same,Potency,[6],inactive
CC(NN)c1ccccc1 (centres undefined),"activity change, negative = inhibition",[1],-10.4% [at 23.6 µM] (inactive)
same,"viability change, negative = cytotoxic",[2],-0.8% [at 19 µM] (inactive)
same,"activity change, negative = cytotoxicity",[3],5.95% [at 19 µM] (inactive)
same,"activity, negative = inhibition",[4],27.3% [at 19 µM] (inactive)
same,activation,[8],-0.741% [at 19 µM] (inactive)
O=C(Nc1cccc(Cl)c1)OCC#CCCl,Potency,[1],44.8 µM (active)
same,Potency,[2],54.5 µM (active)
same,Potency,[3],38.6 µM (active)
same,Potency,[7],48.6 µM (active)
same,Potency,[10],inactive
CC1=C(C(=O)OC(C)C)C(c2cccc([N+](=O)[O-])c2)C(C(=O)OC2CN(C(c3ccccc3)c3ccccc3)C2)=C(N)N1 (centres undefined),Potency,[1],inactive
same,Potency,[2],29.8 µM (active)
same,Potency,[3],29.8 µM (active)
same,Potency,[5],inactive
same,Potency,[7],29.8 µM (active)
same,Potency,[10],inactive
same,Potency,[6],6.74 µM (active)
Clc1ccc2n[nH]nc2c1,Potency,[1],inactive
same,Potency,[2],inactive
same,Potency,[4],inactive
same,Potency,[5],inactive
same,Potency,[7],inactive
same,Potency,[8],inactive
same,Potency,[6],inactive
CC(C)C(C)(C)C(C)(C)C(C)(C)S,Potency,[1],inactive
same,Potency,[2],inactive
same,Potency,[3],inactive
same,Potency,[7],inactive
same,Potency,[8],inactive
CCCC/C=C/CCCCO,Potency,[1],inactive
same,Potency,[2],inactive
same,Potency,[3],inactive
same,Potency,[7],inactive
same,Potency,[8],inactive
same,Potency,[6],inactive
CN(C)CCCOC1(Cc2ccccc2)CCCCCC1,Potency,[1],inactive
same,Potency,[2],inactive
same,Potency,[3],inactive
same,Potency,[7],inactive
same,Potency,[8],inactive
same,Potency,[6],inactive
Clc1ccc2nsnc2c1NC1=NCCN1,Potency,[1],inactive
same,Potency,[2],inactive
same,Potency,[4],inactive
same,Potency,[5],inactive
same,Potency,[7],inactive
same,Potency,[9],inactive
same,Potency,[10],inactive
same,Potency,[8],inactive
same,Potency,[6],inactive
Cc1cccc(CN2CCN(C(c3ccccc3)c3ccc(Cl)cc3)CC2)c1 (centres undefined),Potency,[1],inactive
same,Potency,[2],inactive
same,Potency,[4],inactive
same,Potency,[5],inactive
same,Potency,[7],inactive
same,Potency,[10],inactive
CCCC(c1cc(C(C)(C)C)c(O)cc1C)c1cc(C(C)(C)C)c(O)cc1C,Potency,[1],inactive
same,Potency,[2],39 µM (active)
same,Potency,[4],24.6 µM (active)
same,Potency,[5],inactive
same,Potency,[7],22 µM (active)
same,Potency,[9],24.6 µM (active)
same,Potency,[10],inactive
same,Potency,[8],6.19 µM (active)
same,Potency,[6],9.89 µM (active)
O=C(O)c1c(Cl)cccc1Cl,Potency,[1],inactive
same,Potency,[2],inactive
same,Potency,[4],inactive
same,Potency,[5],inactive
same,Potency,[7],inactive
same,Potency,[8],inactive
same,Potency,[6],inactive
CNC(=O)c1ccccc1,Potency,[1],inactive
same,Potency,[2],inactive
same,Potency,[3],inactive
same,Potency,[7],inactive
same,Potency,[8],inactive
same,Potency,[6],inactive
CCCCCCCCCCCC[N+](C)(C)CCCCCCCCCCCC,Potency,[1],79.6 µM (active)
same,Potency,[2],27.3 µM (active)
same,Potency,[4],27.3 µM (active)
same,Potency,[5],inactive
same,Potency,[7],27.3 µM (active)
same,Potency,[10],inactive
same,Potency,[8],24.3 µM (active)
same,Potency,[6],21.9 µM (active)
CC1=NC(C)OC1C (centres undefined),Potency,[1],inactive
same,Potency,[2],inactive
same,Potency,[4],inactive
same,Potency,[5],inactive
same,Potency,[7],inactive
same,Potency,[8],inactive
same,Potency,[6],inactive
CSc1cnc(C)cn1,Potency,[1],inactive
same,Potency,[2],inactive
same,Potency,[3],inactive
same,Potency,[7],inactive
same,Potency,[8],inactive
same,Potency,[6],inactive
